Screening data as filed in PubChem BioAssay.
An excerpt weighted towards active compounds, which were near 1.5% of everything screened.
DUSP3 inh – VHR1 phosphatase inhibitors, primary screen, biochemical, absorbance, uHTS; Dual specificity protein phosphatase 3 (Homo sapiens), P51452; recombinant VHR phosphatase, pNPP absorbance; inhibition, % at 13.3 µM; hit rate 0.52% among 290,000; in the data active = inhibition above about 50%
Target sequence (P51452 whole entry, looked up): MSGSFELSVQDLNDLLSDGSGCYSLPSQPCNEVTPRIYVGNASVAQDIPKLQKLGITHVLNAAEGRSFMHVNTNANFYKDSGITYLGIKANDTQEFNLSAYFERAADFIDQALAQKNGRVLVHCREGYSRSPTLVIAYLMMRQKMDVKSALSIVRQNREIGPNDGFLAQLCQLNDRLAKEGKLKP
TcdB inh – TcdB glycohydrolase inhibitors, primary screen, biochemical, single point, plate reader | AID 652162, 2013 | inhibition, % at 9.99 µM | hit rate 0.24% among 350,000 | TcdB glycohydrolase enzymatic assay; in the data active = inhibition above about 10%
CCHF vOTU inh – CCHFV vOTU protease inhibitors, primary screen, biochemical, Pep-AMC substrate, fluorescence; Crimean-Congo hemorrhagic fever virus L polyprotein viral ovarian tumor (vOTU) protease …; inhibition, % at 11.5 µM; hit rate 0.55% among 370,000; in the data active = inhibition above about 30%; also: 0% = vehicle wells with enzyme and 100% = no enzyme wells
PriA SSB inh – inhibitors of Klebsiella pneumoniae PriA binding to SSB C-terminal tail, primary screen, biochemical, AlphaScreen; PriA–SSB C-terminal tail interaction (Klebsiella pneumoniae); inhibition, % at 33 µM; AlphaScreen SSBct-PriA binding, biotinylated peptide; hit rate 0.6% among 430,000; in the data active = inhibition mostly above about 37%, no sharp cut-off; inactive = mostly below about 20%;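 also: plate controls were negative control peptide for no effect and reference peptide for full effect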
PrPC surface inh – inhibitors of human cell surface prion protein PrPC, primary screen, cell-based, TR-FRET. inhibition, % at 13.8 µM. hit rate 0.43% among 370,000. Major prion protein (Homo sapiens), P04156. TR-FRET read-out; in the data active = inhibition above about 24%; also: 0% = median of the test wells and 100% = reference compound wells
Vc quorum ag – inducers of Vibrio cholerae quorum light production without autoinducers, primary screen, BH1578 luxS cqsA deficient, single point. activation, % at 18.7 µM. hit rate 0.16% among 350,000. V. cholerae BH1578 lux reporter, luminescence, 6 h; in the data active = activation mostly above about 9.7%, no sharp cut-off
An asterisk follows results filed as active; i = inactive; / = no result given.

SMILES	DUSP3 inh	TcdB inh	CCHF vOTU inh	PriA SSB inh	PrPC surface inh	Vc quorum ag
O=C(Cn1cnc2ccccc21)NCCc1ccncc1	/	/	/	-5.0	/	/
CCCCNC(=S)N(CCCO)Cc1cc2cc3c(cc2[nH]c1=O)OCCO3	51.3*	1.4	-29.5	-12.7	-3.5	-0.3
COc1ccc(C2Nc3cccc4cccc(c34)N2)cc1	28.2	1.1	2.7	15.1	-1.0	-0.2
O=C(CC1SC(=O)N(Cc2ccccc2Cl)C1=O)Nc1nccs1 (stereo not drawn)	4.8	0.4	-7.1	-11.9	2.5	-0.5
COc1cccc(CNc2ccc3[nH]c(=O)[nH]c3c2)c1OCc1ccccc1	47.0	/	/	46.6*	/	-2.3
COC(=O)c1ccc(NC(=O)C(=O)NCC[C@@H](CCO)c2ccccc2)cc1	/	/	/	-8.0	/	/
O=C1CSC(=Nc2ccc(O)cc2)N1	37.7	14.9*	-13.7	-5.0	-3.0	i
Cc1ccc(N=Nc2c(C)nn(-c3ccccc3)c2N)cc1[N+](=O)[O-]	/	/	/	68.0*	/	/
O=c1cc2c(nn1Cc1ccc(Cl)cc1)-c1ccccc1CC2	11.9	/	33.3*	-21.3	7.2	i
CCOCc1c(C(=O)Nc2cc(OCC)c(N3CCOCC3)cc2OCC)oc2ccccc12	6.7	0.2	1.7	15.4	-0.5	i
Cc1ccccc1OCC(=O)Nc1ccc(S(=O)(=O)Nc2ccccn2)cc1	-0.2	/	2.6	-11.7	-3.9	i
O=c1oc2ccccc2c(N2CCCCC2)c1CN1CCCCC1	13.2	/	2.9	-10.6	-0.2	25.0*
COc1ccc(-c2cnc3c(c2)C(=O)N([C@H](C)CO)C[C@H](C)[C@@H](CN(C)C(=O)C2CCCCC2)O3)cc1	/	-1.0	/	/	/	/
Cc1cccc(NC(=O)[C@@H]2CCCN2C(=O)OC(C)(C)C)c1	57.6*	0.7	13.2	-8.4	-3.9	i
O=C(NCc1ccc2c(c1)OCO2)C12CN(Cc3ccccc3)CC1C(c1cccc([N+](=O)[O-])c1)=NO2 (stereo not drawn)	3.6	1.5	-0.7	42.8*	-2.6	19.1
Cc1ccc(N=C2NC(=O)CS2)cc1	5.0	/	6.5	-9.8	7.2	6.2
COCC(=O)N1CCCc2ccc(NS(=O)(=O)CC34CCC(CC3=O)C4(C)C)cc21 (stereo not drawn)	/	/	/	36.0*	/	/
COc1cccc(NC(=O)NCCn2ccnc2-c2ccccn2)c1	/	/	/	-3.0	/	/
CCC(=O)c1ccc(OCC(O)CNCc2ccc(F)cc2)cc1 (stereo not drawn)	30.5	0.9	11.8	5.6	0.9	-0.2
NC(=Nc1nc2ccccc2o1)NC(=O)c1cccc(Br)c1	/	/	/	4.9	/	/
C=CCn1c(NC(=O)c2ccc(C)cc2)nc2ccccc21	53.9*	-0.1	-7.2	11.6	-4.3	-0.4
Nc1nonc1-n1nnc(C(=O)N/N=C/c2cccc(Cl)c2)c1CN1CCCC1	/	1.9	4.8	/	-4.8	32.0*
COc1cccc(CNC(=O)CSc2nc3c(oc4ccccc43)c(=O)n2CC2CCCO2)c1 (stereo not drawn)	/	0.8	-1.8	-19.6	0.3	-0.3
O=[N+]([O-])c1cc2c(cc1C=Nn1c(-c3ccccn3)n[nH]c1=S)OCO2	/	/	/	98.8*	/	/
Cc1cc(N(C)C)ccc1N=Nc1ccc(N)cc1	/	-74.7	2.5	92.6*	-16.6	-0.3
SMILES	DUSP3 inh	TcdB inh	CCHF vOTU inh	PriA SSB inh	PrPC surface inh	Vc quorum ag
O=C(Nc1ccc(N2CCOCC2)cc1)c1ccc([N+](=O)[O-])cc1Cl	/	/	/	4.0	/	/
NNc1nc(-c2ccccc2)cc(-c2ccccc2O)n1	26.9	-3.0	/	39.9*	/	i
Cc1ccc(-c2nc(-c3ccccc3)no2)c(Cl)c1	8.7	0.8	7.0	104.2*	-0.5	-0.3
C=C(C)C(=O)Nc1cccc(C2=NOC3(C2)C[C@@H](C(N)=O)N(C(=O)CCCCC)C3)c1 (stereo partly drawn)	33.9	0.5	13.6	61.4*	-5.8	/
COc1ccc(S(=O)(=O)Nc2cccc3c2O[C@@H](CN(C)C(=O)NC(C)C)[C@H](C)CN([C@H](C)CO)C3=O)cc1	/	2.9	/	/	/	/
CCC(C(=O)N1CCN(c2ccc(-c3ccccn3)nn2)CC1)c1ccccc1 (stereo not drawn)	/	/	/	80.0*	/	/
Cc1ccc(-n2nnnc2SC(C)C(N)=O)c(C)c1 (stereo not drawn)	-29.4	/	-1.8	-4.8	3.6	16.7*
Cc1nc(SCC(=O)Nc2cc(Cl)ccc2[N+](=O)[O-])nc(C)c1C	4.3	/	4.8	52.2*	-23.4	i
